Records with an inconclusive call do not appear. Entries that show only a call come without a potency. Calls of active or inactive are those of the source. Calls follow the shape of the dose curve; as a rule, active = well fitted cell-killing curve with a large enough effect in the repeat runs; inconclusive = weak or mixed curves, or effect the other way; inactive = flat fitted curve, though single readings scatter.
How the values were obtained:
[1] = cAMP Responsive Elements (CRE) small molecule antagonists, cell-based qHTS assay: qHTS cell viability counter screen (AID 2060913); also: nearly all actives have a fitted effect of over 40% in size
Procedure, shortened: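 Viability of NKH477-stimulated (0.25 uM final) CRE-bla HEK293T cells is measured by CellTiter-Glo luminescence following 3 hrs compound exposure at 37 C.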

[2] = cAMP Responsive Elements (CRE) small molecule agonists, cell-based qHTS assay: qHTS cell viability counter screen (AID 2060914);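 also: viability read after 3 h of compound exposure; nearly all actives have a fitted effect of over 50% in size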
Procedure, shortened: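 CRE-bla HEK293T cells in 10% dialyzed FBS medium were exposed to compounds for 3 h at 37C after 18 h plating. CellTiter-Glo was then added in the same wells, and luminescence was read after 30 min at room temperature.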

SMILES | Potency [1] | Potency [2]
Oc1ccccc1C=NCc1ccccc1 | inactive | inactive
CC1COc2ccccc2N1C(=O)C(Cl)Cl (centres undefined) | inactive | inactive
CCCc1c(OCCCCc2nn[nH]n2)ccc(C(C)=O)c1O | inactive | inactive
Clc1ccc2c(c1)C(N1CCNCC1)=Nc1ccccc1O2 | inactive | inactive
Cc1ccc(C(=O)Nc2ccc(S(=O)(=O)O)c3cc(S(=O)(=O)O)cc(S(=O)(=O)O)c23)cc1NC(=O)c1cccc(NC(=O)Nc2cccc(C(=O)Nc3cc(C(=O)Nc4ccc(S(=O)(=O)O)c5cc(S(=O)(=O)O)cc(S(=O)(=O)O)c45)ccc3C)c2)c1 | inactive | inactive
Cc1ccc(C(C)C)cc1O | inactive | inactive
COS(=O)(=O)C(F)(F)F | inactive | inactive
O=C1OC(=O)C2CCCCC12 (centres undefined) | inactive | inactive
CCCCCCCCCCCCOCC1CO1 (centres undefined) | inactive | inactive
CC(CN(CCN(CC(C)OCCO)CC(C)OCCO)CC(C)OCCO)OCCO (centres undefined) | inactive | inactive
COCCc1ccccn1 | inactive | inactive
C=CC(C)(O)CC/C=C(\C)CCC=C(C)C (centres undefined) | inactive | inactive
O=[N+]([O-])c1cc[n+]([O-])cc1 | inactive | inactive
Cc1cccc(C)c1NC(=O)CC12CCCN1CCC2 | inactive | inactive
CC(Cl)COP(=O)(OCC(C)Cl)OCC(C)Cl (centres undefined) | inactive | inactive
CCCCOC(=O)CCS | inactive | inactive
CC(=O)S[C@@H]1CC2=CC(=O)CC[C@]2(C)[C@H]2CC[C@@]3(C)[C@@H](CC[C@@]34CCC(=O)O4)[C@H]12 | inactive | inactive

Source: PubChem BioAssay (Tox21)
